From PubChem BioAssay come the findings set out here.

Molecules are shown by their SMILES. For some of these results: Entries with a potency or affinity are not part of this list. The source made the active and inactive calls.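 How the source made its calls, unless noted: active means earlier screen potentiator hit that boosts the TRPC4 ion channel at some dose, with a dose response; inactive means no potentiation, no dose response, or not a prior hit.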

Assay [1] concerns TRPC4 beta (transient receptor potential cation channel C4), mouse. Nature of the assay: activators of mouse TRPC4 channel, confirmation, cell-based, Fluo4 calcium, HEK293 TRPC4beta/mu-opioid, duplicates, 10 µM (AID 2426;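 active means fluorescence ratio normalized to control raised more than 50% in primary screen plus both repeat runs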). The settings on record: Fluo4 calcium fluorescence, at 10 µM; hits give high values.
Assay [2] deals with transient receptor potential cation channel C4 beta (TRPC4), mouse. As to the kind of experiment: activators of mouse TRPC4 channel, confirmation, cell-based, second round, Fluo4, HEK293 TRPC4beta/mu-opioid, 1 µM (AID 2461;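 active means primary screen active and over 50% activation in each of two duplicate runs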). The settings on record: Fluo4 calcium fluorescence, at 1 µM; hits give high values.
The subject of assay [3] is TRPC4 (transient receptor potential cation channel C4 beta), mouse. As to the kind of experiment: positive allosteric modulators of mouse TRPC4, confirmation, cell-based, second round, Fluo-4, HEK293 TRPC4beta/mu-opioid, 1 µM (AID 2554;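 active means primary screen hit whose fluorescence ratio, in both repeats, exceeds the weak agonist control mean by 3 SD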). The settings on record: DAMGO EC20, Fluo-4 calcium flux, at 1 µM; hits give high values. In general terms: Calcium assays in cells follow changes in intracellular calcium, usually with a dye or a luminescent sensor.

Assay [4] relates to TRPC4 beta (transient receptor potential cation channel C4), mouse. As to the kind of experiment: positive allosteric modulators of mouse TRPC4, confirmation, cell-based, Fluo-4, HEK293 TRPC4beta/mu-opioid (AID 2555;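 active means primary screen hit whose calcium fluorescence ratio, in both repeats, exceeds the weak agonist control mean by 3 SD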). The following applies: DAMGO EC20, Fluo-4 calcium flux, at 10 µM; hits give high values.
Assay [5] deals with Short transient receptor potential channel 4 (Mus musculus) (UniProt Q9QUQ5). As to the kind of experiment: inhibitors of mouse TRPC4 channel, confirmation, cell-based, Fluo4, HEK293 TRPC4beta/mu-opioid (AID 2636;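 active means calcium signal cut by more than 3 SD below the full-agonist control yet still positive, in both repeats and the earlier primary screen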). The following applies: DAMGO, Fluo4 calcium flux, at 10 µM; hits give high values.
Chain of Short transient receptor potential channel 4 (Mus musculus) (Q9QUQ5 whole entry, looked up): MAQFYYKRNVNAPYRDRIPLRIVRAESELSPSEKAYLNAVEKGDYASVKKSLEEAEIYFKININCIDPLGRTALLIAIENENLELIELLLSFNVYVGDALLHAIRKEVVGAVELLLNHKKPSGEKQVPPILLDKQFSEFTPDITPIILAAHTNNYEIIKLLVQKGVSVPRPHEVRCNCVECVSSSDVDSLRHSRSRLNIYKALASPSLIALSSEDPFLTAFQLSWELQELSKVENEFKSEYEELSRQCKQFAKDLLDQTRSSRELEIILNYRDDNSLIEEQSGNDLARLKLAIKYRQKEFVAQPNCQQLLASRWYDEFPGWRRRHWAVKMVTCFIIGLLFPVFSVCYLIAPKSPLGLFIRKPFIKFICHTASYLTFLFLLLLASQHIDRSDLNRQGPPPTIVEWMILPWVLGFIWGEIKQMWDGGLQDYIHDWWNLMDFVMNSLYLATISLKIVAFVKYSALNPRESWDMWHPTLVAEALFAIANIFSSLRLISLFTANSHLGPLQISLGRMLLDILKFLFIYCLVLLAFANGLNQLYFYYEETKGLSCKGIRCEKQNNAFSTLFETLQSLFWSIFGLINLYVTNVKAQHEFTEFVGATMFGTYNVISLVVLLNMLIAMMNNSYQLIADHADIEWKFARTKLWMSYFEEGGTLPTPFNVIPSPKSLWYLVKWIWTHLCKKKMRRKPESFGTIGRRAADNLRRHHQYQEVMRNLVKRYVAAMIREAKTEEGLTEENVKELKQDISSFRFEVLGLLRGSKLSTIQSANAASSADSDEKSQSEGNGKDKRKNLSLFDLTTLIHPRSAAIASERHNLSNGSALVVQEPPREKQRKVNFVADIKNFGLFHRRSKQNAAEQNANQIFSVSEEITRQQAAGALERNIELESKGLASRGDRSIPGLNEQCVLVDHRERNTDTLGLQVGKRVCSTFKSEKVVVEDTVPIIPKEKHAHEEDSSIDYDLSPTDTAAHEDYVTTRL
Assay [6] has the same target. As to the kind of experiment: inhibitors of mouse TRPC4 channel, confirmation, cell-based, second round, Fluo4, HEK293 TRPC4beta/mu-opioid, 1 µM (AID 2637;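 active means calcium signal ratio cut to more than 3 SD under the fully stimulated control mean yet still positive, in both repeats and the primary screen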;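 on inhibition: percent of integrated ratio relative to wells lacking test compound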). The settings on record: Fluo4 calcium flux, DAMGO, at 1 µM; hits give high values.
Assay [7] shares this target. As to the kind of experiment: mouse TRPC4 channel activators, dose response, cell-based, HEK293 TRPC4/mu-opioid, Fluo-4 calcium (AID 434937;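 active means primary screen activator hit with a dose response curve and TRPC4 channel activation at any tested dose; inactive means no activation, no dose response, or not a primary hit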).
Assay [8] has the same target. As to the kind of experiment: TRPC4 positive allosteric modulators, dose response, cell-based, HEK293 TRPC4/mu-opioid, Fluo-4 calcium, EC20 DAMGO (AID 434941).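 Further: calcium entry triggered by an EC20 dose of DAMGO at the co-expressed mu-opioid receptor.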
Assay [9] deals with Short transient receptor potential channel 6 (Mus musculus) (UniProt Q61143). As to the kind of experiment: inhibition of mouse TRPC6 channel, confirmation, selectivity assay for TRPC4 inhibitor project, cell-based, HEK293, membrane potential dye, duplicate (AID 434948;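 active means active in primary screen and both duplicates, each dropping signal beyond three positive-control SD with fluorescence still positive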). The settings on record: HEK293 TRPC6, membrane potential dye fluorescence, at 10 µM, stimulated with maximal-effect acetylcholine; hits give high values.
Chain of Short transient receptor potential channel 6 (Mus musculus) (Q61143 whole entry, looked up): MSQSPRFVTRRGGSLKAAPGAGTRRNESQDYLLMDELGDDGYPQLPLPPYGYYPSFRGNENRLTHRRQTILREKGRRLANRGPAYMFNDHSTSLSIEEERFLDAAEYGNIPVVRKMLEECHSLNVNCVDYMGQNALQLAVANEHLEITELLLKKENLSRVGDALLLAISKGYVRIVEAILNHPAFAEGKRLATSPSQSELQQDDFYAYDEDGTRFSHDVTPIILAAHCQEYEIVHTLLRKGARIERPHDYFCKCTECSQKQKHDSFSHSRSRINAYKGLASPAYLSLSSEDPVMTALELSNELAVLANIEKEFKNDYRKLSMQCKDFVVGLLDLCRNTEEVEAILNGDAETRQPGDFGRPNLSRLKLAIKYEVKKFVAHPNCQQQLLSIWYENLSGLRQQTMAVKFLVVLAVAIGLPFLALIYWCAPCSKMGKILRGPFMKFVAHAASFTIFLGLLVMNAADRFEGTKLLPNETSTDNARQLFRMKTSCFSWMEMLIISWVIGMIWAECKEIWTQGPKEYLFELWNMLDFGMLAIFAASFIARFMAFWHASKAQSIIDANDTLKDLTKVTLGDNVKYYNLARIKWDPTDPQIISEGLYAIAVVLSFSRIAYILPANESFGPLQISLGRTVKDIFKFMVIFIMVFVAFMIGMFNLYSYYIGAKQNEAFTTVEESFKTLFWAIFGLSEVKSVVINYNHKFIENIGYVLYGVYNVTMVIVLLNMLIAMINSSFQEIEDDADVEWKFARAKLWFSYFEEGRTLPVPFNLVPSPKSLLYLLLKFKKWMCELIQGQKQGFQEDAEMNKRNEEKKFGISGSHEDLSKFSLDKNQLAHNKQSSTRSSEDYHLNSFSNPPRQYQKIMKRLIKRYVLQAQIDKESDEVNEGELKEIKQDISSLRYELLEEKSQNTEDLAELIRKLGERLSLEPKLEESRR

Assay [10] shares this target. Nature of the assay: activation of mouse TRPC6 channel, confirmation, selectivity assay for TRPC4 activator project, cell-based, HEK293, membrane potential dye, duplicate (AID 434950;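 active means membrane potential signal rise above negative control mean plus 3 SD in both duplicates, also active in the earlier TRPC4 screen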). The following applies: HEK293 TRPC6, membrane potential fluorescence, at 10 µM; hits give high values.
Assay [11] shares this target. Nature of the assay: TRPC6 potentiation by TRPC4 potentiator hits, confirmation, selectivity assay for TRPC4 potentiator project, HEK293 cells, membrane potential dye, duplicate (AID 434952;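 active means compound raising the membrane signal above positive-control mean plus 3 SD in both repeats, and a primary screen hit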). The settings on record: HEK293 TRPC6, membrane potential dye fluorescence, at 10 µM, maximal acetylcholine added after compound; hits give high values.
In assay [12] the target is Short transient receptor potential channel 4 (Mus musculus) (UniProt Q9QUQ5). Nature of the assay: calcium flux activators in TRPC4/5HT1a cells, counter-screen for TRPC4 activator project, cell-based, second counter screen, HEK293 TRPC4/5HT1a, Fluo-4 (AID 434977;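 active means calcium signal rise above buffer-control mean plus 5 SD in both duplicates, and also a hit in the primary screen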). The settings on record: Fluo-4 calcium flux, at 10 µM; hits give high values.
The nature of assay [13]: calcium flux inhibitors in TRPC4/5HT1a cells, confirmation, counter-screen for TRPC4 inhibitor project, cell-based, second counter screen, HEK293 TRPC4/5HT1a, Fluo-4 (AID 434978;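 active means primary screen active whose calcium signal fell more than 3 SD beyond the full-serotonin control mean in both duplicate plates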;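 on outcome: serotonin given first at submaximal then at maximal dose after compound preincubation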). The settings on record: Fluo-4 calcium flux, at 10 µM, serotonin added to trigger calcium flux; hits give high values.
For assay [14], the system named is TRPC4 (mouse), co-expressed with 5HT1a in HEK293. Nature of the assay: calcium flux potentiators in TRPC4/5HT1a cells, confirmation, counter-screen for TRPC4 potentiator project, cell-based, second counter screen, HEK293 TRPC4/5HT1a, Fluo-4 (AID 434979;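 active means signal rise over 3 SD above mean of control wells given weak agonist, in both repeats and first screen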). The settings on record: Fluo-4 calcium flux, at 10 µM, serotonin added at its EC20 dose; hits give high values.

A short description of assay [15]: calcium flux activation in mu-opioid HEK293 cells, confirmation, counter-screen for TRPC4 activator project, cell-based, HEK293 mu-opioid receptor line (AID 449723;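 active means hit in primary screen, with calcium signal over 5 SD above buffer well mean in both duplicates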;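 further: counter screen cells carry the mu-opioid receptor alone and lack TRPC4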). The settings on record: Fluo-4 calcium fluorescence, at 10 µM; hits give high values.
The nature of assay [16]: calcium flux enhancement in mu-opioid HEK293 cells, confirmation, counter-screen for TRPC4 allosteric potentiator project, cell-based, HEK293 mu-opioid receptor line (AID 449724;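 active means calcium signal rise more than 3 SD above the low-dose agonist control mean, in both duplicate plates and the primary screen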;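 further: HEK293 cells carrying mu-opioid receptor only with no TRPC4 channel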). The settings on record: Fluo-4 calcium flux, at 10 µM, compound added before EC20 DAMGO stimulus; hits give high values.

A word on the inhibition: it is the percentage by which the read-out fell short of the control. Take `COc1ccccc1N1CCN(CC(C)N(C(=O)C2CCCCC2)c2ccccn2)CC1` (stereo unspecified): the outcome in assay [1], in [2], in assay [3], in assay [4], in [7] and in assay [8] was inactive. Also, the call in [9], in assay [10], in assay [11], in assay [12], in [14] and in assay [15] was inactive. In addition, the result in assay [16] was inactive. The inhibition was 93% (active) in assay [5], 52% (active) in assay [6] and 1.31% (active) in assay [13].

With `CCN(CC)CCN(C(=O)c1ccccc1OC)c1nc2ccc(F)cc2s1`, the result in assay [1], in [2], in assay [3], in [4], in assay [6] and in [7] was inactive. Also, the outcome in assay [8], in [9], in assay [10], in assay [11], in assay [12] and in assay [13] was inactive. Besides, the outcome in assay [14], in assay [15] and in assay [16] was inactive. For the same compound, the inhibition in [5] is 84% (active).

Consider `O=C(Nc1ccccc1)N1CCN2C(=O)c3ccccc3C12c1ccccc1` (stereo unspecified), for which the outcome in assay [1], in [2], in assay [3], in [4], in assay [7] and in assay [8] was inactive. Moreover, the outcome in [9], in assay [10], in assay [11], in assay [12], in assay [13] and in [14] was inactive. In addition, the outcome in assay [15] and in assay [16] was inactive. For the same compound, the results for the inhibition in [5] and in [6] were 85% (active) and 62% (active), respectively.

Turning to `N#C/C(=N\Nc1cccc([N+](=O)[O-])c1)C(=O)c1ccc(Br)cc1`, the result in assay [1], in [2], in [3], in [4], in [6] and in assay [7] was inactive. For the same compound, the outcome in assay [8], in assay [10], in [11], in [12], in assay [14] and in [15] was inactive. The result in [16] was inactive. Moreover, the inhibition in assay [5] was 98% (active); in assay [9], 21.5% (active); in assay [13] it was 12.4% (active).

Take `c1ccc(Cn2c(CN3CCCC3)nc3ccccc32)cc1`: the outcome in [1], in [2], in assay [3], in assay [4], in [7] and in [8] was inactive. Besides, the result in assay [9], in [10], in [11], in assay [12], in assay [14] and in [15] was inactive. In addition, in [16], the outcome was inactive. For the same compound, the inhibition is 96% (active) in assay [5], 67% (active) in [6] and 18% (active) in [13].

For the compound `Clc1ccc(CN2C3=NCCN3c3ccccc32)cc1`, the outcome in assay [1], in assay [2], in assay [3], in assay [4], in assay [7] and in [8] was inactive. The outcome in [9], in [10], in [11], in [12], in [14] and in [15] was inactive. Moreover, in [16], the result was inactive. For the same compound, the inhibition in [5] is 99% (active); in assay [6], 75% (active); in assay [13], 14.4% (active).

For the compound `OCCNc1nc(NCc2ccccc2)c2ccccc2n1`, the outcome in [1], in [2], in assay [3], in assay [4], in assay [7] and in [8] was inactive. In addition, the compound was classed as inactive in [9], in assay [10], in assay [11], in assay [12], in [14] and in assay [15]. In addition, the outcome in assay [16] was inactive. Further, the inhibition in assay [5] was 96% (active); in assay [6], 61% (active); in assay [13], 21.4% (active).

On to `Cc1cc(N/N=C/c2ccccc2F)c2ccccc2n1`, for which the result in assay [1], in assay [2], in assay [3], in assay [4], in [7] and in [8] was inactive. The compound was called inactive in assay [9], in assay [10], in assay [11], in assay [12], in assay [14] and in assay [15]. In addition, in assay [16], the outcome was inactive. The inhibition in assay [5] is 97% (active); in assay [6], 67% (active); in assay [13] it was 13.1% (active).

With `O=C(O)c1ccc(N/N=C/c2ccc(-c3cccc(Cl)c3)o2)cc1`, the result in [1], in assay [2], in assay [3], in [4], in [7] and in assay [8] was inactive. Further, the compound was called inactive in assay [9], in assay [10], in assay [11], in [12], in assay [13] and in assay [14]. The result in assay [15] and in [16] was inactive. For the same compound, the inhibition is 87% (active) in [5] and 42% (active) in [6].

Consider `Cc1cc(N2CCCCC2)nc2ccccc12`, for which the outcome in assay [1], in [2], in assay [3], in [4], in assay [7] and in assay [8] was inactive. For the same compound, the compound was called inactive in assay [9], in assay [10], in [11], in assay [12], in [14] and in assay [15]. For the same compound, the outcome in assay [16] was inactive. Further, the values for the inhibition in assay [5], in assay [6] and in [13] were 83% (active), 40% (active) and 28.5% (active), respectively.

Consider `Cc1cc(C)nc(/N=C(\N)N(Cc2ccccc2)Cc2ccccc2)n1`, for which the result in assay [1], in [2], in assay [3], in [4], in assay [6] and in assay [7] was inactive. The outcome in assay [8], in assay [10], in [11], in [12], in [14] and in assay [15] was inactive. Moreover, the result in [16] was inactive. The inhibition in assay [5] is 97% (active); in assay [9] it was 30.5% (active); in assay [13], 41.7% (active).

Consider `CCCCNCC1C(Oc2ccc(Cl)cc2)C(=O)N1c1ccccc1C` (stereo unspecified), for which the result in assay [1], in [2], in assay [3], in [4], in [5] and in [6] was inactive. Also, the result in assay [7], in assay [8], in assay [9], in [10], in assay [11] and in [12] was inactive. Besides, the result in assay [13], in assay [14], in assay [15] and in [16] was inactive.

With `CCOc1cc(CNC2CCCC2)cc(Cl)c1OCc1ccccc1`, the outcome in assay [1], in [2], in [3], in assay [4], in assay [6] and in assay [7] was inactive. Further, the result in [8], in [9], in [10], in assay [11], in [12] and in assay [14] was inactive. Besides, the outcome in assay [15] and in assay [16] was inactive. Besides, the inhibition in assay [5] is 76% (active); in assay [13], 33% (active).

For `Cc1ccc(OCC(COCc2ccccc2)NC(C)C)cc1` (stereo unspecified), the outcome in assay [1], in [2], in assay [3], in assay [4], in assay [6] and in assay [7] was inactive. Also, the result in assay [8], in assay [10], in assay [11], in [12], in [14] and in assay [15] was inactive. Moreover, the outcome in assay [16] was inactive. Also, the inhibition in [5] is 85% (active); in assay [9], 5% (active); in assay [13], 42.1% (active).

In the case of `O=C(C1CCN(CC2CC=CCC2)CC1)N(CCc1ccccc1)Cc1ccccc1` (stereo unspecified), the result in [1], in [2], in assay [3], in [4], in assay [6] and in assay [7] was inactive. Besides, the outcome in assay [8], in assay [10], in assay [11], in [12], in assay [14] and in assay [15] was inactive. Besides, the result in assay [16] was inactive. Also, the inhibition in [5] was 53% (active); in assay [9], 32.5% (active); in assay [13] it was 40.1% (active).

In the case of `CCCOc1cccc(C(=O)NCCNC(=O)c2ccco2)c1`, the result in assay [1], in [2], in assay [3], in assay [4], in assay [5] and in [6] was inactive. Further, the result in [7], in assay [8], in assay [9], in assay [10], in assay [11] and in assay [12] was inactive. The result in assay [13], in assay [14], in assay [15] and in assay [16] was inactive.
